# Test results reported in PubChem BioAssay (EPA / NIEHS).
# Calls of active or inactive are those of the source. The calls were made as follows: active = hit-call score of the fitted dose curve at least 0.9, where 1 is the maximum; inactive = score below 0.9.
# Experiment: APR_HepG2_P-H2AX_72hr: Apredica 72-hour HepG2 Assay for H2AX Phosphorylation (AID 2282916)
# Settings: imaging, actives raise or lower the signal
# Description: APR_HepG2_72hr is a cell-based, multiplexed-readout assay that uses HepG2, a human liver cell line, with measurements taken at 72 hours after chemical dosing in a 384-well plate.APR_HepG2_P-H2AX_72hr is one of 10 assay component(s) measured or calculated from the APR_HepG2_72hr assay. It is designed to make measurements of dna content, a form of viability reporter, as detected with fluorescence intensity signals by HCS Fluorescent Imaging technology.Data from the assay component APR_HepG2_P-H2AX_72hr was analyzed into 1 assay endpoint. This assay endpoint, APR_HepG2_P-H2AX_72hr, was analyzed with bidirectional fitting relative to DMSO as the negative control and baseline of activity. Using a type of viability reporter, measures of protein for gain or loss-of-signal activity can be used to understand the signaling at the pathway-level as they relate to the gene . Furthermore, this assay endpoint can be referred to as a primary readout, because this assay has produced multiple assay endpoints where this one serves a signaling function. To generalize the intended target to other relatable targets, this assay endpoint is annotated to the dna binding intended target family, where the subfamily is cellular response to DNA damage stimulus.
# Cells were treated with dimethyl sulfoxide (DMSO) as a solvent control at a final concentration of 0.5% v/v or with compounds in DMSO with a resulting final DMSO concentration of 0.5% v/v. Compound treatment was done at concentrations of 0.39, 0.78, 1.56, 3.12, 6.24, 12.5, 25, 50, 100, and 200 uM in duplicate on each plate. Cells were treated with compounds for 1, 24, or 72 hr. Carbonyl […] m-chloro-phenylhydrazone (CCCP) and taxol were used as positive controls for mitochondrial function and cytoskeletal stability, respectively; DMSO served as the negative control for this experiment. Cells were fixed by the direct addition of 50 uL formaldehyde in Hank's Balanced Salt Solution (HBSS) to a final concentration of 3.7%. After incubation in the fixation medium for 30 min at room temperature (293-298 K), cells were rinsed twice with HBSS and treated with cell permeabilization buffer (16 uL of 0.5% Triton X-100) for 10 min at room temperature (293-298 K) before labeling. For mitochondrial membrane potential and mitochondrial measurements, pre-fixed cells were incubated with 50 uL of MitoTracker Red CMXRos (Invitrogen) at a concentration of 250 nM for 30 min before fixation. In the remaining cases, post-fixed cells were labeled by incubation with a multiplexed mixture of primary antibodies in HBSS for 60 min at room temperature (293-298 K) to detect immunoreactivity of c-Jun (1:500), phospho-histone H3 (1:100), phospho-histone H2A.x (1:200), p53 (1:400), alpha-tubulin (1:200) and Hoechst 33342 (2 ug/mL). Cells were labeled for multiplexed imaging on two separate plates: a) Hoechst 33342, MitoTracker Red, phospho-histone H3, and alpha-tubulin, and b) Hoechst 33342, phospho-histone H2A.x, and c-Jun. A final rinse with HBSS (50 uL) was performed before analysis. The primary and secondary antibodies for the proteins were phospho-histone H3 (rabbit anti-phospho-histone H3 and FITC-donkey anti-rabbit IgG), phospho-histone H2A.x (mouse anti-phospho-histone H2A.x and FITC-donkey anti-mouse IgG), c-Jun (rabbit anti-phospho-c-Jun and Cy3-donkey anti-rabbit IgG), p53 (sheep anti-p53 and Cy5-donkey anti-sheep IgG), alpha-tubulin (mouse anti-alpha-tubulin and Cy5-donkey anti-mouse IgG). These antibodies are available as the CellCiphr HepG2 assay kit (Millipore).Digital images of each well were captured using a Cellomics ArrayScan VTI (Thermo Scientific Cellomics) (0.8 NA objective, 0.63x optical coupler, and XF-93 filter set) at 20x magnification. The images were acquired using the autofocus feature of the ArrayScan instrument, which entails the following steps. First, the camera focuses on channel 1 (Hoechst 33342), where nuclei are identified. Second, a Z offset of 1 um is used for capturing mitochondria (MitoTracker Red). […]
SMILES,outcome,AC50
CCCCCCCCOC(=O)c1ccc(C(=O)OCCCCCCCC)c(C(=O)OCCCCCCCC)c1,inactive,–
ClCCOCCCl,inactive,–
CCNS(=O)(=O)C(F)(F)C(F)(F)C(F)(F)C(F)(F)C(F)(F)C(F)(F)C(F)(F)C(F)(F)F,–,100 µM (active)
ClC1=C(Cl)[C@]2(Cl)[C@H]3[C@H]([C@@H]4C=C[C@H]3C4)[C@@]1(Cl)C2(Cl)Cl,–,42.6 µM (active)
Cc1ccc([N+](=O)[O-])cc1,inactive,–
[O-][Cl+]O,inactive,–
c1ccc(N=Nc2ccccc2)cc1,inactive,–
CCCCCCCCn1sccc1=O,–,4.92 µM (active)
CCC[CH2][Sn]([Cl])([CH2]CCC)[CH2]CCC,–,0.0111 µM (active)
Cc1cccc(N)c1N,–,56.3 µM (active)
Cc1ccc(N=C=O)cc1N=C=O,inactive,–
Brc1ccc(Oc2ccccc2)cc1,inactive,–
N#CC(Br)Br,–,96.9 µM (active)
O=P(OCCCl)(OCCCl)OCCCl,inactive,–
O=C(O)C1C2CCC(O2)C1C(=O)O (stereo not given),–,22.2 µM (active)
CC(C)(C)C(O)(CCc1ccc(Cl)cc1)Cn1cncn1 (stereo not given),–,111 µM (active)
c1ccc(C2CO2)cc1 (stereo not given),inactive,–
O=[N+]([O-])C(Br)(CO)CO,inactive,–
[Cl-].[Cl-].[Hg+2],inactive,–
Oc1ccccc1Cl,inactive,–

SMILES,outcome,AC50
CCN(CC)N=O,inactive,–
CCCCCOC(=O)c1ccccc1C(=O)OCCCCC,inactive,–
CCC(C)c1ccc(O)cc1 (stereo not given),inactive,–
COP(=S)(OC)SCN1C(=O)c2ccccc2C1=O,inactive,–
CC(C)N(Cc1ccccc1)C(=O)C(C)(C)C,inactive,–
CCCCCCCCCCCCCN1CC(C)OC(C)C1 (stereo not given),inactive,–
[As]#[In],inactive,–
CNC(=O)Oc1cccc2c1OC(C)(C)C2,inactive,–
Nc1ccc(Cc2ccc(N)cc2)cc1,inactive,–
O=C(Oc1ccc(Br)cc1)N1CCN2CCC1CC2,–,101 µM (active)
CCOC(=O)[C@]1(c2ccccc2)Oc2ccccc2[C@@H]1N,–,112 µM (active)
c1ccc2c(c1)-c1cccc3cccc-2c13,–,108 µM (active)
CN(C)c1ccccc1,inactive,–
CCC12COCN1COC2,–,82.1 µM (active)
CCOc1cccc(C2(N3CCN(c4ccccc4)CC3)CCC(C)CC2)c1 (stereo not given),inactive,–
Nc1ccc(Oc2ccc(N)cc2)cc1,inactive,–
N#CC(Br)(Br)C(N)=O,inactive,–
CC(C)(C)OOC(=O)c1ccccc1,–,35.1 µM (active)
Clc1ccc(C(c2ccc(Cl)cc2)C(Cl)(Cl)Cl)cc1,–,50.2 µM (active)
CC(C)COC(=O)c1ccccc1C(=O)OCC(C)C,inactive,–
